From paper PMC5700166 come the findings set out here.

Holding throughout (assay): protein-binding microarray (PBM); PBM: ~300 nM protein, 6 mM HEPES pH 7.8, 80 mM KCl, 0.5 mM EDTA, 0.5 mM EGTA, 6% glycerol, 35 ng/ul poly-dIdC, 1% milk, 1 h, room temperature; Ap Aiptasia and Nv Nematostella (sea anemones) / Co Capsaspora / Aq Amphimedon (sponge) / Dm Drosophila / Hu human; RHD is the Rel homology domain; high values mean tight binding
What all share (conditions): dsDNA, one strand shown

One test has as its target T1, GST-Aq-NF-kB (Amphimedon queenslandica, UniProt A9Y5G7 2-389).
T1 sequence: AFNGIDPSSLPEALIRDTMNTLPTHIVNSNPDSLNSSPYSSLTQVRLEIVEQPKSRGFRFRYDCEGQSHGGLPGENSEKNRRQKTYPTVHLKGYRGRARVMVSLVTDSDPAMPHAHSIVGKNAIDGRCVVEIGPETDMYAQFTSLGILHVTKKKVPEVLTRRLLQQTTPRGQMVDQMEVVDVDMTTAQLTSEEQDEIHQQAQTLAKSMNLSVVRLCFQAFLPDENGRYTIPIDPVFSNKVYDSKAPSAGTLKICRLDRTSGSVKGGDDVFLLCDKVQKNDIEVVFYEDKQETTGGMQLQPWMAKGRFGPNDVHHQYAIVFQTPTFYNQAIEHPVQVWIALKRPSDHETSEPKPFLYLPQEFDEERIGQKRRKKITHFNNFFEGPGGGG

In a further test the target is T2, GST-Ap-NF-kB RHD (Exaiptasia pallida (Aiptasia), UniProt A0A913YAJ5 2-422).
T2 sequence: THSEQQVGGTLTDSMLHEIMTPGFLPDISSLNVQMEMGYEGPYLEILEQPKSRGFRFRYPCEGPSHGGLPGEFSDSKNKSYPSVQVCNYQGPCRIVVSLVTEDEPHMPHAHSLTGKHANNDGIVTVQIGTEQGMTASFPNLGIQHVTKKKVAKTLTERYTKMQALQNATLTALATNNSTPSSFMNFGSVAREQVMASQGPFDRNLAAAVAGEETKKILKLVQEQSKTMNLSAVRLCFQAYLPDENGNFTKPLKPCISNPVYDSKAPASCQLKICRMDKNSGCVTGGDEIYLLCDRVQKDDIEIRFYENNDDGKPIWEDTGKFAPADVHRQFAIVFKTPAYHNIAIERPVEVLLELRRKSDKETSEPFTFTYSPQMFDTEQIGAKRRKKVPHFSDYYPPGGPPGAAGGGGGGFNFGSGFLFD

In test [1] the target is T3, GST-Nv-NF-kB (Cys allele) (Nematostella vectensis, UniProt E5G601 2-411).
T3 sequence: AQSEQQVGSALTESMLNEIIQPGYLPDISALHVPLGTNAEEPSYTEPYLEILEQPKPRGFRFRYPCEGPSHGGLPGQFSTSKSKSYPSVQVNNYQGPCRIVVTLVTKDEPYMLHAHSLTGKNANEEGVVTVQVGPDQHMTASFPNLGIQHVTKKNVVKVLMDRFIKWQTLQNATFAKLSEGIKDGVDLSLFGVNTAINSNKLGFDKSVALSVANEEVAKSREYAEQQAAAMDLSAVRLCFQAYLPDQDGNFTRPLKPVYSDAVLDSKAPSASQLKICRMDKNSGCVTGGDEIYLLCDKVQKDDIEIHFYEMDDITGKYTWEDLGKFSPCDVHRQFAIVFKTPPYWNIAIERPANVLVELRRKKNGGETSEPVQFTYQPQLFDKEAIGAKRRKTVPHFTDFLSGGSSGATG

For test [2], the target named is T4, GST-Nv-NF-kB (Ser allele) (Nematostella vectensis, UniProt A7UNT2 2-411).
T4 sequence: T3 sequence with Q21R, C66S, S207N, E215Q, V217A, E225K, A268E, D399E

Another test deals with T5, GST-Co-NF-kB (Capsaspora owczarzaki, UniProt F1ARL5 200-546).
T5 sequence: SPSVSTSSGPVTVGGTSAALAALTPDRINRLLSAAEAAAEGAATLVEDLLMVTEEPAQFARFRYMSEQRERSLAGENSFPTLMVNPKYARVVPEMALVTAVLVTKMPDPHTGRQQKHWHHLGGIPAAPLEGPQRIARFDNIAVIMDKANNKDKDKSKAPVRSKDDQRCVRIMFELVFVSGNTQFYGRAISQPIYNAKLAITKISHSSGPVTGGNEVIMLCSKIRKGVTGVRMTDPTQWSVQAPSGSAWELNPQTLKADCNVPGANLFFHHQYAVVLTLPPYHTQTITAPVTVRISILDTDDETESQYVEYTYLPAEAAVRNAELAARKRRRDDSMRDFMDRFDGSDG

Another test deals with GST-Hu-p50 (Homo sapiens, UniProt P19838 7-356).

Residue numbers refer to the chain shown, from its start.

Sequence of GST-Hu-p50 (P19838 7-356): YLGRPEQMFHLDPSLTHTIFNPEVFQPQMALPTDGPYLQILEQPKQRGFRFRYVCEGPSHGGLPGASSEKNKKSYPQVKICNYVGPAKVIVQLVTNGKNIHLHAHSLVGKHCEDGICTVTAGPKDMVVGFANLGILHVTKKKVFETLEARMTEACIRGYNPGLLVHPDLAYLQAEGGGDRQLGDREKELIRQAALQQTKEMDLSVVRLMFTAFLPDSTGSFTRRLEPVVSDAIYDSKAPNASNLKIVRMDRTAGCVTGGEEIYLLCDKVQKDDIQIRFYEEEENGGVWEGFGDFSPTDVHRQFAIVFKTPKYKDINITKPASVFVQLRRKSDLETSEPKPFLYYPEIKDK

As for “CCGATTAACATCAGGAAATTTCATGATGTTAATCGGGTCTTGATTCGCTTGACGCTGCTG”, the binding signal with GST-Aq-NF-kB was found to be 1.4 z-score.

Regarding “CCGATTAACATCACCATGGGAAATGATGTTAATCGGGTCTTGATTCGCTTGACGCTGCTG”, the binding signal came out at 1.25 z-score in the test with GST-Ap-NF-kB RHD; 2.23 z-score in test [1]; 1.45 z-score in test [2]; 2.04 z-score with GST-Co-NF-kB; 1.76 z-score with GST-Aq-NF-kB; 1.98 z-score with GST-Hu-p50.

On to “CCGATTAACATCAGGGAAAGATATGATGTTAATCGGGTCTTGATTCGCTTGACGCTGCTG”, for which the binding signal was 2.67 z-score in the test with GST-Ap-NF-kB RHD; 4.29 z-score in test [1]; 4.52 z-score in test [2]; 4.56 z-score with GST-Co-NF-kB; 5.22 z-score in the test with GST-Aq-NF-kB; 3.62 z-score with GST-Hu-p50.

Consider “CCGATTAACATCATCCCTCCCCATGATGTTAATCGGGTCTTGATTCGCTTGACGCTGCTG”, for which the binding signal is 3.84 z-score with GST-Ap-NF-kB RHD; 2.72 z-score in test [1]; 2.58 z-score in test [2]; 3.09 z-score with GST-Co-NF-kB; 2.55 z-score in the test with GST-Aq-NF-kB; 1.83 z-score in the test with GST-Hu-p50.

“CCGATTAACATCAAGTACGGGAATGATGTTAATCGGGTCTTGATTCGCTTGACGCTGCTG”: the binding signal with GST-Ap-NF-kB RHD came out at 1.11 z-score; in test [1], 2.04 z-score; in test [2], 1.41 z-score; in the test with GST-Co-NF-kB, 2.85 z-score; in the test with GST-Aq-NF-kB, 3.24 z-score; in the test with GST-Hu-p50 it was 1.22 z-score.

As to “CCGATTAACATCAGGGAATTGGATGATGTTAATCGGGTCTTGATTCGCTTGACGCTGCTG”, the binding signal is 2.15 z-score with GST-Ap-NF-kB RHD; 3.52 z-score in test [1]; 3.84 z-score in test [2]; 1.88 z-score with GST-Co-NF-kB; 2.8 z-score with GST-Aq-NF-kB; 1.84 z-score with GST-Hu-p50.

“CCGATTAACATCAACTTTTTCCCTGATGTTAATCGGGTCTTGATTCGCTTGACGCTGCTG”: the binding signal came out at 2.88 z-score with GST-Ap-NF-kB RHD; 4.79 z-score in test [1]; 6.57 z-score in test [2]; 5.52 z-score with GST-Co-NF-kB; 3.16 z-score with GST-Aq-NF-kB; 2.68 z-score with GST-Hu-p50.

On to “CCGATTAACATCAGAAATGCCCATGATGTTAATCGGGTCTTGATTCGCTTGACGCTGCTG”, for which the binding signal in the test with GST-Aq-NF-kB is 1.69 z-score; in the test with GST-Hu-p50, 1.76 z-score.
